# Values without a mark were called inactive. Results filed as inconclusive are left out. Where a call stands in place of a potency, no number is given. Calls of active or inactive are those of the source. Unless noted, calls follow the shape of the dose curve; as a rule, active = well fitted curve in the direction sought with a large enough effect in the repeat runs; inconclusive = weak or mixed curves; inactive = no such curve, though single readings can be large; an effect the other way counts as inactive or inconclusive.
# How the values were obtained:
# [1] = qHTS assay for small molecule agonists of the p53 signaling pathway (AID 651631; calls by dose curve; also: nearly all actives have a fitted effect of over 15% in size)
# Summary of the method: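 Read-out is beta-lactamase FRET fluorescence measured 2 h after substrate addition at room temperature, in HCT-116 cells with a p53 response element-driven reporter exposed to compounds for 16 h at 37 °C.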
# [2] = qHTS assay for small molecules that induce genotoxicity in human embryonic kidney cells expressing luciferase-tagged ATAD5 (AID 651632); also: nearly all actives have a fitted effect of over 15% in size
# Summary of the method: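 Quantitative HTS in HEK293T expressing luciferase-tagged ATAD5, whose levels rise upon DNA damage. Exposure ran 16 hr at 37C and 5% CO2, with luminescence read 30 min after Amplite addition at room temperature.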
# [3] = qHTS assay for small molecule agonists of the p53 signaling pathway - cell viability (AID 651633; calls by dose curve; also: nearly all actives have a fitted effect of over 30% in size; also: potency is read from the fitted curve at half-maximal effect)
# Summary of the method: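 p53RE-bla cells, seeded at 4,000 per well and rested 5 h at 37 C/5% CO2, received compounds in DMSO for 16 h at 37 C. CellTiter-Glo was then added, and luminescence was read after 30 min at room temperature to gauge cytotoxicity.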
# [4] = qHTS assay for small molecule disruptors of the mitochondrial membrane potential - cell viability (AID 720634; calls by dose curve;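 also: human HepG2 liver cancer cells; series mostly up to about 83 µM; nearly all actives have a fitted effect of over 20% in size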)
# Summary of the method: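 ATP-based luminescent viability readout (CellTiter-Glo, 30 min, room temperature) in HepG2 cells multiplexed with the m-MPI membrane potential dye; compound exposure lasted 1 hr at 37 C.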
# [5] = qHTS assay for small molecule disruptors of the mitochondrial membrane potential (AID 720635)
# Summary of the method: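 HepG2 cells (2,000/well) attached overnight at 37C, then took compound for 1 hr at 37C, 5% CO2. Mito-MPS dye was added for 30 min; fluorescence was read at 490/535 nm (monomers) and 540/590 nm (aggregates).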
# [6] = qHTS assay to test for compound auto fluorescence at 590 nm (red) in HepG2 cells (AID 720674)
# Summary of the method: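 Rose Bengal sodium served as the red fluorophore standard. HepG2 monolayers (overnight attachment, MEM with 10% FBS) were exposed to test compounds for 1 hr at 37 C and read at Ex 540/Em 590 nm.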
# [7] = qHTS assay to test for compound auto fluorescence at 535 nm (green) in HepG2 cells (AID 720675)
# [8] = qHTS assay to test for compound auto fluorescence at 460 nm (blue) in HEK293 cells (AID 720678)
# Summary of the method: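 Intrinsic compound fluorescence is recorded in live HEK293 cultures after overnight incubation at 37C, 5% CO2, using excitation 405 nm and emission 460 nm. Values are referenced to triamterene.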
# [9] = qHTS assay to test for compound auto fluorescence at 590 nm (red) in HEK293 cells (AID 720679)
# Summary of the method: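 Red autofluorescence, HEK293 cells: 2,000 cells/well; attach 4-5 hr 37C; add 23 nL cpd or DMSO; incubate o/n 37C 5% CO2; read Ex540/Em590; Rose Bengal sodium reference.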
# [10] = qHTS assay to test for compound auto fluorescence at 535 nm (green) in HEK293 cells (AID 720680)
# [11] = qHTS assay to test for compound auto fluorescence at 460 nm (blue) in HEK293 cell free culture (AID 720681)
# Summary of the method: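 Test compounds were pinned into cell-free culture medium (DMEM with 10% FBS) and fluorescence was read directly at Ex/Em 405/460 nm. Signals were expressed as fluorescence equivalents of triamterene, with DMSO vehicle as control.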
# [12] = qHTS assay to test for compound auto fluorescence at 535 nm (green) in HEK293 cell free culture (AID 720682)
# Summary of the method: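 Fluorescein serves as the green reference fluorophore; each compound's intrinsic emission at 535 nm (excitation 485 nm) is reported as an equivalent amount of that dye, measured in serum-containing DMEM without cells.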
# [13] = qHTS assay to test for compound auto fluorescence at 590 nm (red) in HEK293 cell free culture (AID 720683)
# Summary of the method: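 Tox21 10K library compounds were pinned into cell-free DMEM with 10% FBS and fluorescence was read at excitation 540 nm. Activity is expressed as Rose Bengal sodium equivalency.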
# [14] = qHTS assay to test for compound auto fluorescence at 590 nm (red) in HepG2 cell free culture (AID 720684)
# Summary of the method: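 Ex 540 / Em 590 nm read of compound in cell-free MEM (10% FBS). Rose Bengal sodium reference.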
# [15] = qHTS assay to test for compound auto fluorescence at 460 nm (blue) in HepG2 cell free culture (AID 720685)
# Summary of the method: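 Cell-free plates of MEM plus 10% FBS received 23 nL compound or DMSO vehicle; blue-channel (405/460 nm) intensity scored against triamterene as reference fluorophore.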
# [16] = qHTS assay to test for compound auto fluorescence at 535 nm (green) in HepG2 cell free culture (AID 720686)
# [17] = qHTS assay to test for compound auto fluorescence at 460 nm (blue) in HepG2 cells (AID 720687)
# Summary of the method: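 Cells (2,000/well in MEM with 10% FBS) attached overnight at 37 C, then were exposed to compound or DMSO for 1 hr at 37 C, 5% CO2. Fluorescence read at Ex/Em 405/460 nm, expressed as triamterene-equivalent signal.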
# [18] = qHTS assay for small molecules that induce genotoxicity in human embryonic kidney cells expressing luciferase-tagged ATAD5 - cell viability (AID 651634; calls by dose curve; also: nearly all actives have a fitted effect of over 25% in size; also: potency is read from the fitted curve at half-maximal effect)
# Summary of the method: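 After 15.5 hr incubation with compound at 37C, 5% CO2, HEK293T ATAD5-luciferase cells received CellTiter-Fluor reagent; fluorescence intensity was quantified following 30 min at 37C.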
# [19] = molecular target: Glucocorticoid receptor (Homo sapiens) (UniProt P04150); experiment: qHTS assay to identify small molecule agonists of the glucocorticoid receptor (GR) signaling pathway (AID 720691; active = well fitted activation curve with a large enough effect in the signal ratio in the repeat runs, not every such curve was filed as active; the % refers to the signal ratio)
# Sequence of Glucocorticoid receptor (Homo sapiens) (P04150 whole entry, looked up): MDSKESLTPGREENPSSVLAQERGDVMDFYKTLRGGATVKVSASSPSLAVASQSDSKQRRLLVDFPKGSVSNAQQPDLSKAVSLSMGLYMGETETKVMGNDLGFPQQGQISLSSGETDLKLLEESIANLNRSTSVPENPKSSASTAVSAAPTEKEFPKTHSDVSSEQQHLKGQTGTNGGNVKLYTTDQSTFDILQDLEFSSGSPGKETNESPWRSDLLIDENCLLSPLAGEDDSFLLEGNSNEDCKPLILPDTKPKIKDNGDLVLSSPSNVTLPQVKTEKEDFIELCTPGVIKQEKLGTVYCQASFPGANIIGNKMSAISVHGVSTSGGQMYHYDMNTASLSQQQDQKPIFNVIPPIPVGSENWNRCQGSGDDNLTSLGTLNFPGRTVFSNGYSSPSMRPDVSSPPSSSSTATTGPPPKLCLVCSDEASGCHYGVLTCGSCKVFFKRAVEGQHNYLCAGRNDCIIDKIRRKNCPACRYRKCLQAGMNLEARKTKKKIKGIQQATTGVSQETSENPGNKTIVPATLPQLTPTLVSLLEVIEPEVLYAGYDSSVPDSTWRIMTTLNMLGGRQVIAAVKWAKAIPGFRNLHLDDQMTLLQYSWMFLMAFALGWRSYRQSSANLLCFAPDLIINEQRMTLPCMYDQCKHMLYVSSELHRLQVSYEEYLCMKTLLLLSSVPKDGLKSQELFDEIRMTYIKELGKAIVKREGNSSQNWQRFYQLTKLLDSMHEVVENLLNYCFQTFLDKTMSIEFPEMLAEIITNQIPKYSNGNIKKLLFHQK
# Summary of the method: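 Cells: GR-bla HeLa, endogenous GR with stably integrated GRE-beta-lactamase reporter. Treatment 18 h, 37 C, compounds delivered in DMSO. Detection via LiveBLAzer B/G FRET substrate, 2 h RT, fluorescence intensity.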
# [20] = molecular target: Glucocorticoid receptor (Homo sapiens) (UniProt P04150); experiment: qHTS assay to identify small molecule antagonists of the glucocorticoid receptor (GR) signaling pathway (AID 720692; active = well fitted inhibition curve with a large enough effect in the signal ratio in the repeat runs, not every such curve was filed as active; the % refers to the signal ratio)
# Summary of the method: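 Quantitative HTS in antagonist format: HeLa cells expressing endogenous GR and a stably integrated GRE-bla reporter, stimulated with 5 nM dexamethasone (final) alongside test compounds for 18 h.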
Compound,Potency [1],Potency [2],Potency [3],outcome [4],Potency [5],outcome [6],outcome [7],Potency [8],outcome [9],outcome [10],Potency [11],outcome [12],outcome [13],outcome [14],Potency [15],outcome [16],Potency [17],Potency [18],Potency [19],Potency [20]
CCN(CC)CCNC(=O)c1cc(Cl)c(N)cc1OC,inactive,inactive,inactive,inactive,inactive,inactive,inactive,inactive,inactive,inactive,inactive,inactive,inactive,inactive,inactive,inactive,inactive,–,–,–
CCN(CC)c1ccc(C(=C2C=CC(=[N+](CC)CC)C=C2)c2ccc(S(=O)(=O)O)cc2S(=O)(=O)[O-])cc1,inactive,inactive,27.3 µM (active),–,–,inactive,–,inactive,inactive,–,inactive,inactive,inactive,inactive,inactive,inactive,inactive,27.3 µM (active),inactive,inactive
C1=CCC2CC=CC2C1 (stereo unspecified),inactive,inactive,inactive,inactive,–,inactive,inactive,inactive,–,inactive,inactive,inactive,inactive,inactive,inactive,inactive,inactive,inactive,inactive,inactive
O=C(O)CN1C(=O)c2cccc3cccc(c23)C1=O,inactive,inactive,inactive,inactive,–,inactive,inactive,inactive,inactive,inactive,inactive,inactive,inactive,–,inactive,inactive,inactive,inactive,–,–
CCC(=O)OCc1ccc(OC)cc1,inactive,inactive,inactive,inactive,inactive,inactive,inactive,inactive,inactive,inactive,inactive,inactive,inactive,inactive,inactive,inactive,inactive,–,inactive,inactive

# From PubChem BioAssay (Tox21)
